TRPML1 agonist: agonists of human TRPML1 channel | TRPML1-expressing cells, Ca2+ dye fluorescence, FDSS | 410,000 tested, 0.12% active | activation, % (concentration not given with the values) | Q9GZU1; in the data active = activation above about 50%; inconclusive = mostly about 30% to 49%; note: 0% is about no effect
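Agonist activity was taken from a 110 s kinetic Ca2+ dye read on the FDSS after pinning compounds onto TRPML1-DL cells. The cells were seeded at 1,500/well with Tet inducer, incubated about 16 h, then dye-loaded at room temperature.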
TRPML1 inh: inhibitors of human TRPML1 channel; TRPML1-inducible cells, Ca2+ dye fluorescence, FDSS; active compounds read low; inhibition of EC80 agonist-evoked calcium signal; activity change, negative = inhibition, % (test concentration not listed); 390,000 tested, 0.02% active; in the data active = activity change below about -50%; inconclusive = between about -30% and that limit;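 note: stimulus is agonist 54-4 at its EC80 concentration; % is set by controls: 0 for no effect and ±100 for the full control effect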
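Calcium fluorescence in TRPML1-DL cells induced overnight with Tet: a 110 s read after compound pin addition, then a 110 s antagonist read after challenge with 54-4 at 4 uM final (EC80).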
hERG WT inh: inhibitors of human wildtype KCNH2 potassium channel; U2OS, BacMam KCNH2, thallium flux FluxOr; active compounds read low; AID 720551; activity change, % at 1.84 µM; 340,000 tested, 0.37% active; Q12809;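 active = maximum activity change below -70%; inconclusive = maximum activity change between -70% and -50%; inactive = maximum activity change above -50%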; note: % is set by controls: 0 for no effect and ±100 for the full control effect
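U2OS cells were transduced with wild-type KCNH2 virus (2.03 x 10^8 / mL) for 4 h at room temperature, then cultured overnight at 37 C. Thallium flux was read with FluxOr dye. Rate constants were normalized to DMSO controls.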
TRHR agonist: activates the human TRH receptor; P34981; TRHR cells, calcium flux fluo-8, FDSS agonist mode; activation, % at 2 µM; 360,000 tested, 0.18% active; in the data active = activation above about 30%; note: 0% is about no effect
Target sequence (P34981 whole entry, looked up): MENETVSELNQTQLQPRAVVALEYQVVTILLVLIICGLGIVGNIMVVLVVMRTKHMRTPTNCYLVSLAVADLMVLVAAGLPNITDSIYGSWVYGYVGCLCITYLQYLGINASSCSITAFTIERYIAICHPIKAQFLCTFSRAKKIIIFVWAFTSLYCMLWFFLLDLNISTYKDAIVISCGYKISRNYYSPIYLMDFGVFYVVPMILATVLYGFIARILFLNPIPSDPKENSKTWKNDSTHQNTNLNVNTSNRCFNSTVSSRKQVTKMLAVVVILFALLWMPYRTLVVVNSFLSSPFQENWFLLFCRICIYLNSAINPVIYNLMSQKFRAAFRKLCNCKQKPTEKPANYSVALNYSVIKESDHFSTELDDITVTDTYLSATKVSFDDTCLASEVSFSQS
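In this calcium-flux screen, cells bearing human TRHR are dye-loaded with fluo-8, baselined for 10 cycles, then exposed to library compounds; positive kinetic calcium responses during the agonist phase mark hits, with TRH as control.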
TRHR PAM: allosteric enhancers of human TRH receptor; enhancement, % at 2 µM; 360,000 tested, 0.66% active; P34981; TRHR cells, fluo-8 calcium fluorescence, EC20 TRH enhancement; in the data active = enhancement above about 30%; note: 0% is about no effect
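TRHR-expressing cells loaded with fluo-8 calcium dye were read kinetically (ex 480/em 530) during compound addition, then stimulated with an EC20 of TRH (10 nM final). Enhancement of the Gq-mediated intracellular calcium response was scored.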
KCNH2 3.1 block: blocks the human KCNH2 3.1 channel isoform; U2OS KCNH2 3.1, thallium flux FluxOr; active compounds read low; activity change, % (tested at about 1.8 µM); 340,000 tested, 0.95% active;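 active = maximum activity change below -70%; inconclusive = maximum activity change from -70% to -50%; inactive = maximum activity change above -50%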;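 note: thallium influx rate constant from kinetic fluorescence after stimulation buffer; % is set by controls: 0 for no effect and ±100 for the full control effect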
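FluxOr-based Tl+ influx in U2OS cells transduced with KCNH2 3.1 virus; rate constants normalized to DMSO controls.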
* hit, by the source's call; ? = inconclusive; · = no result given. Compounds with a hit are over-represented: about 1.7% of the library has one in this group of screens.

SMILES	TRPML1 agonist	TRPML1 inh	hERG WT inh	TRHR agonist	TRHR PAM	KCNH2 3.1 block
C=CCn1c(CCNC(=O)c2cccs2)nnc1SCC(=O)c1cccc([N+](=O)[O-])c1	-0.3	-11.9	-21.0	-0.5	0.7	-4.1
Cc1cc(-c2nnc(SCC(=O)Nc3ccc(F)cc3F)n2N)n[nH]1	-0.5	-0.8	-3.8	0.4	-6.4	1.5
COc1ccc(/C=N/NC(=O)c2ccccc2F)cc1CN1CCN(c2ccc(F)cc2)CC1	-0.3	-3.4	?	-0.3	-7.1	-104.9*
Cc1cc2oc(C(=O)Nc3c(C(=O)Nc4ccccc4)oc4ccccc34)cc(=O)c2cc1C	0.3	-11.0	·	-1.0	3.0	·
CCOc1ccc(C(=O)Nc2cc(S(=O)(=O)Nc3ccccc3Cl)ccc2N2CCOCC2)cc1	0.3	-14.8	-1.1	-1.2	40.1*	?
Cc1[nH]c2ccc(C(=O)N3CCN(c4ccccc4Cl)CC3)cc2c1C	0.1	-1.1	-78.4*	0.0	4.3	-30.4
C#CC(C)OCC1CNC(=S)O1 (centres undefined)	-0.2	9.5	15.5	·	·	1.3
O=C(Nc1ccc(Br)cc1F)c1nc[nH]c1C(=O)N1CCc2ccccc2C1	·	·	0.7	·	·	2.2
Oc1cccc(/C=N/Nc2nn3cnnc3c3ccccc23)c1	-0.2	89.4	14.1	-0.1	-2.2	-113.9*
O=[N+]([O-])c1ccc2nc[nH]c2c1	2.4	-4.6	-16.6	·	·	-83.7*
CCCCNC(=O)O[C@@H]1C[C@H]2CCC(=O)N3CC[C@@H](C1)[C@@H]23	-0.8	8.0	9.1	1.1	7.4	-9.6
Cc1ccc(S(=O)(=O)Oc2ccc(/C=C3\C(=N)N4N=C(S(C)(=O)=O)SC4=NC3=O)cc2)cc1	1.0	-3.8	-4.4	-0.4	2.7	-115.3*
CCCC[C@@H]1CCCO[C@@](C(=O)NCc2ccccc2)(C(F)(F)F)C1	0.2	-3.7	·	·	·	·
CC1(C)C(=O)N(CCN2CCC(C(=O)c3ccc(F)cc3)CC2)c2ccccc21	0.5	-4.3	17.4	-1.3	7.3	-75.2*
O=C(NCCc1ccc(Cl)cc1)c1ccc(=O)[nH]c1	-0.2	-15.4	-0.6	-1.5	0.1	8.9
COc1ccc(NC(=O)C2CCC(C(C)(C)C)CC2)cc1S(=O)(=O)N1CCCCC1 (centres undefined)	83.8*	-1.4	-9.1	-0.7	-2.5	-1.4
COc1cc(C(=O)Nc2cccc(NC(=O)c3ccccc3)c2)cc(OC)c1OC	1.0	-7.0	-12.1	-0.5	-1.8	-3.4
Nc1ccc(-c2nc3ccccc3[nH]2)cc1	-0.2	-3.9	-2.9	0.1	2.6	4.1
COC(=O)c1[nH]c2ccccc2c1NC(=O)CN1CCN(C/C=C/c2ccccc2)CC1	-0.2	-1.1	-93.9*	-0.3	4.0	-96.4*
O=C(CN1CCN(CCC(=O)Nc2ccccc2F)CC1)Nc1ccc(Cl)cc1	-1.5	-6.3	-102.1*	-1.2	0.1	-107.7*
COc1ccc(CNc2ncc(-c3ccc(F)cc3)n2C)cc1OC	-0.7	-10.8	-14.9	0.5	25.2	-0.4
CSc1nc2ccc(Br)cc2[nH]1	-1.1	6.4	1.3	-0.2	7.9	-72.2*
Cc1ccc(Oc2ccc(NS(=O)(=O)c3cccc(C(=O)O)c3)cc2)cc1	-0.1	0.6	4.0	·	·	-3.0
Cc1ccc(N2CCN(S(=O)(=O)c3ccc(F)c(C)c3)CC2)c(C)c1	50.4*	-20.2	-9.3	0.6	1.6	·
CCCn1cnc2cc(NCc3cccc(OC)c3)ccc21	1.5	-5.8	22.7	-0.9	11.3	-73.6*
COc1cc(OC)c(OC)cc1CN1CCCC(C(=O)N2CCCC2)C1 (centres undefined)	-1.5	18.8	5.6	1.2	5.6	-4.9
Cc1c(O)c2ccccc2oc1=O	-0.3	-1.6	-4.7	0.5	39.3*	0.5
O=C(NC(Cc1ccccc1)C(=O)O)/C(=C\c1ccc(Cl)cc1)NC(=O)c1ccccc1 (centres undefined)	-0.3	-6.8	-92.0*	-0.8	-2.7	-13.8

Screens as filed in PubChem.
